{"source": "paper PMC7819943", "about": "“Rice protein-binding microarrays: a tool to detect cis-acting elements near promoter regions in rice”", "note": "Whole data set: some 68,000 sequences, median “fluorescence intensity (a.u.)” near 9,100, cut for the highest 2% near 16,000. The list comes from a sample in which the highest values are over-represented; it also holds similar and randomly drawn sequences."}
{"target": "OsWRKY34 (Oryza sativa, UniProt Q0JBA9 1-250)", "sequence (Q0JBA9 entry or part of it)": "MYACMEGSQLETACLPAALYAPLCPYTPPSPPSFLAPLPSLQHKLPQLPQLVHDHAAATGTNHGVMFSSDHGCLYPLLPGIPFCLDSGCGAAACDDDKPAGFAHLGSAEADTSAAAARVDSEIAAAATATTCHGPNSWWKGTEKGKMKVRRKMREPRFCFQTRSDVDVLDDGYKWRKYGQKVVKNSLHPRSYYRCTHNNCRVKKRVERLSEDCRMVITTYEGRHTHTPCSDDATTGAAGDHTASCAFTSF", "assay": "protein-binding microarray (RPBM); PBS, 2% BSA, 51.3 ng/ul salmon testes DNA, 50 uM zinc acetate, 200 nM TF, 25 C, 1 h; high values mean tight binding", "settings": "protein: recombinant; tags: N-terminal polyhistidine and DsRed monomer fusion (pET32a); label: CyDye5-dUTP incorporated in the synthesized complementary strand; 3' TTTTT single-stranded linker to array surface; dsDNA, one strand shown", "summary_of_the_method": "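For the binding signal, per-feature fluorescence intensity was read in arbitrary units on an Axon 4000B scanner. Before scanning, a 2% BSA-blocked custom Agilent array made double-stranded with Cy5-dUTP was washed after 1 h at 25 °C with 200 nM protein and 50 µM zinc acetate. The proteins were Ni–NTA-purified transcription factors with N-terminal polyhistidine and DsRed fusions, expressed in E. coli BL21-CodonPlus.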"}
{"sequence": "AAACTGCACTACTTTATCTTGGTTGTCTTTAGCATAAGAACGGAGTCACCTAGTGCAG", "binding signal": "12100 fluorescence intensity (a.u.)"}
{"sequence": "GCGCCCACGAACCTTGTCTTCAAGCAATCCCACACTTCCTCGGAGTCACCTAGTGCAG", "binding signal": "9490 fluorescence intensity (a.u.)"}
{"sequence": "TTCAGTTTTCACTTCATTATTTTGCCGTTTCTCTTTGACCCGGAGTCACCTAGTGCAG", "binding signal": "12300 fluorescence intensity (a.u.)"}
{"sequence": "CCCCTGTTTCTCGGTTCTTTCGCTCGCCTTCTAGGCCCAACGGAGTCACCTAGTGCAG", "binding signal": "11400 fluorescence intensity (a.u.)"}
{"sequence": "CTTCGATTGGTTTGTTGGTTTGACTGGAATTCGGATGGATCGGAGTCACCTAGTGCAG", "binding signal": "10100 fluorescence intensity (a.u.)"}
{"sequence": "TCTCGATCTCCCCGCCTATTTATGCTCGTCTCGTCACCCGCGGAGTCACCTAGTGCAG", "binding signal": "8140 fluorescence intensity (a.u.)"}
{"sequence": "CTTTCTTTATTTCAAAAGTATGATACCGTTGACTTTTCACCGGAGTCACCTAGTGCAG", "binding signal": "24900 fluorescence intensity (a.u.)"}
{"sequence": "TAGTCTTTTCCATGTCATGTGATCATGTGTGGAGTTGATTCGGAGTCACCTAGTGCAG", "binding signal": "8550 fluorescence intensity (a.u.)"}
{"sequence": "GTGTATGATGCCGTTGACTTTTTATCCAACGTTTGACCATCGGAGTCACCTAGTGCAG", "binding signal": "38800 fluorescence intensity (a.u.)"}
{"sequence": "CTCTCTTTCTTCTTTGTGTCTTTGTTTCTTTTCTTTTTTCCGGAGTCACCTAGTGCAG", "binding signal": "14700 fluorescence intensity (a.u.)"}
{"sequence": "CGCTGTTTTTTTTTTATTTTGACGGGTAGTAGAGGCCGCGCGGAGTCACCTAGTGCAG", "binding signal": "9990 fluorescence intensity (a.u.)"}
{"sequence": "TTCGGGTTTTTTTTTTGTTTATTTTGTCTTTCGCTTTTCACGGAGTCACCTAGTGCAG", "binding signal": "14900 fluorescence intensity (a.u.)"}
{"sequence": "TTGGTTGATTTTGATTGCTTTGCTCCTTTTCTGACTTGCTCGGAGTCACCTAGTGCAG", "binding signal": "9410 fluorescence intensity (a.u.)"}
{"sequence": "CGTTTTTTTTTTCATTCCATGTTTGCATTAGCTTCATTTCCGGAGTCACCTAGTGCAG", "binding signal": "13400 fluorescence intensity (a.u.)"}
{"sequence": "CTCTCTCGCTTCTTCTCTGTGTGTGTGTTGCGTGGTGGGGCGGAGTCACCTAGTGCAG", "binding signal": "23800 fluorescence intensity (a.u.)"}
{"sequence": "TTTATTTTTTTTGTTACTTTTGGGATAAATTTACAATTACCGGAGTCACCTAGTGCAG", "binding signal": "9060 fluorescence intensity (a.u.)"}
{"sequence": "TTGTATGATGCCGTTGATTTTTTTTGTCTAACGTTTAACCCGGAGTCACCTAGTGCAG", "binding signal": "8360 fluorescence intensity (a.u.)"}
{"sequence": "GCGTTTTCGGCGGGGAACGCGGGGAGGCGGGTGGGGTTGACGGAGTCACCTAGTGCAG", "binding signal": "21800 fluorescence intensity (a.u.)"}
{"sequence": "ATTTTCATTTGGTTGGTGTGGTTATCTCTTTTTTCATTTACGGAGTCACCTAGTGCAG", "binding signal": "20700 fluorescence intensity (a.u.)"}
{"sequence": "GCTGGGAGTTAGAACGGTGATCCATCTAGATGTAATGGTCCGGAGTCACCTAGTGCAG", "binding signal": "8740 fluorescence intensity (a.u.)"}
{"sequence": "TGGTTTTCTGTTTTCTTGGTTTTGGGTGGTGGCAGTTGACCGGAGTCACCTAGTGCAG", "binding signal": "23200 fluorescence intensity (a.u.)"}
{"sequence": "ACTCCCTCCGTATTTTAATATATGACGCCGTTGACTTATTCGGAGTCACCTAGTGCAG", "binding signal": "13800 fluorescence intensity (a.u.)"}
{"sequence": "ACCCCAACGCAACCACTCTTCTCTACTACAATCGTTACTCCGGAGTCACCTAGTGCAG", "binding signal": "9310 fluorescence intensity (a.u.)"}
{"sequence": "TGCGTTGACTTTATCTTCAAATTAATTATGTGCTAATAGGCGGAGTCACCTAGTGCAG", "binding signal": "22300 fluorescence intensity (a.u.)"}
{"sequence": "ATGGGGTATTTAGGATGGGCAATATTTTGGTAGTGAGGAGCGGAGTCACCTAGTGCAG", "binding signal": "9430 fluorescence intensity (a.u.)"}
{"sequence": "ACCCAAAGCCACCCGCAACAACCGACGACGACGACGACCGCGGAGTCACCTAGTGCAG", "binding signal": "18200 fluorescence intensity (a.u.)"}
{"sequence": "GGGGATTTGGGGAGACTTTTGGAGGGGAGGAGAGAGGGCGCGGAGTCACCTAGTGCAG", "binding signal": "19700 fluorescence intensity (a.u.)"}
{"sequence": "AATATTTCCCTTTCCAATGTTCAGTCAGCCCATCAGACCGCGGAGTCACCTAGTGCAG", "binding signal": "8110 fluorescence intensity (a.u.)"}
{"sequence": "ACTTTTTAAAACATATTTGACCGTTCTTCTTATTAAAAAACGGAGTCACCTAGTGCAG", "binding signal": "8850 fluorescence intensity (a.u.)"}
{"sequence": "CATCTTCGTCCTTTAAATTTGTTTTATTTTAAATCCTCTACGGAGTCACCTAGTGCAG", "binding signal": "8400 fluorescence intensity (a.u.)"}
{"sequence": "CCTCTCGGGCGCCTCTCCTCTCCATCATTCCTCCCACTGCCGGAGTCACCTAGTGCAG", "binding signal": "9880 fluorescence intensity (a.u.)"}
{"sequence": "ACAATTCACAAACGAACCTCTGCTGTTAGCCGCCTCTTTCCGGAGTCACCTAGTGCAG", "binding signal": "8190 fluorescence intensity (a.u.)"}
{"sequence": "ATCTGTACAGTTTGTGACTAATTTGCAAGACGAATCTTTTCGGAGTCACCTAGTGCAG", "binding signal": "11500 fluorescence intensity (a.u.)"}
{"sequence": "GTCCCATCGTCTCTATTCGGGTCACCTTTGCACAACATGACGGAGTCACCTAGTGCAG", "binding signal": "10500 fluorescence intensity (a.u.)"}
{"sequence": "GGGAGGGGAGGACGGCGACGGCGGCGGCGGCGGGGTGTGGCGGAGTCACCTAGTGCAG", "binding signal": "10800 fluorescence intensity (a.u.)"}
{"sequence": "TTGACCAACGTTTAACCATTCGTTTCATTTAATTTTTTTTCGGAGTCACCTAGTGCAG", "binding signal": "10800 fluorescence intensity (a.u.)"}
{"sequence": "GCTCGGCGGCGCCGCGGCGGCGGTGGCGGAGGCGGGGATGCGGAGTCACCTAGTGCAG", "binding signal": "8910 fluorescence intensity (a.u.)"}
{"sequence": "TATTTTTTGGTTGTCCTTTGTTTTTTTAAAAAATATTTGTCGGAGTCACCTAGTGCAG", "binding signal": "8170 fluorescence intensity (a.u.)"}
{"sequence": "CTCATAATAGATTTACTTTTAATGCCGTTGTTTTGTTTTACGGAGTCACCTAGTGCAG", "binding signal": "9090 fluorescence intensity (a.u.)"}
{"sequence": "CCCCGCTCGCGGCCCGGTCGCGCCAAACATCGTCCGACTCCGGAGTCACCTAGTGCAG", "binding signal": "9010 fluorescence intensity (a.u.)"}
{"sequence": "TTATAAACTTGGTCAAACTTAATAAAGTTTGACTAGAAAACGGAGTCACCTAGTGCAG", "binding signal": "8320 fluorescence intensity (a.u.)"}
{"sequence": "TTGGGTTTAGGGCGGTAATTCGGTTGACCGCGATAGTTCACGGAGTCACCTAGTGCAG", "binding signal": "12400 fluorescence intensity (a.u.)"}
